The nature of test [1]: Primary fluorescence-based thiol-reactive (MSTI) qHTS assay for identification of artifact compounds. (AID 1845221). Also: nearly all actives have a fitted effect of over 65% in size. Also: potency is read from the fitted curve at half-maximal effect.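 As to activity change, negative = thiol reactive: series mostly up to about 54 µM; thiol-reactive compounds lower the probe fluorescence signal.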 Summed up:
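In PBS pH 7.4 with 2% DMSO, each compound met 4 uM MSTI for one hour at ambient temperature, shielded from light, before fluorescence detection.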

Test [2] has as its system Nanoluciferase (engineered Oplophorus gracilirostris luciferase). The experiment in a line: Primary Nanoluciferase (NLuc) qHTS assay for identification of artifact compounds. (AID 1845222).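 Also: series mostly up to about 54 µM; 0% = DMSO and -100% = no enzyme.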 Summed up:
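Compounds are pinned into diluted (1:55) conditioned medium of NLuc-expressing S16 cells and held 15 min at room temperature protected from light. Nano-Glo substrate follows, and luminescence is read 5 min later.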

Unmarked numbers belong to inactive results. Results filed as inconclusive are left out. Activity calls are given as the source filed them. Calls follow the shape of the dose curve; as a rule, active = well fitted curve in the direction sought with a large enough effect; inconclusive = small, poorly fitted or top-dose-only effect, or another doubt; inactive = no such curve, though single readings can be large; an effect the other way counts as inactive or inconclusive.

For the molecule `C/C(=C\CCC(C(=O)O)C1CCC2(C)C3=C(CCC12C)C1(C)CCC(=O)C(C)(C)C1CC3)C(=O)O` (configuration not stated), the Potency entry in test [1] and in test [2] was “inactive” throughout.

In the case of `CC(C)c1cc2c(c(O)c1O[C@@H]1O[C@H](CO)[C@@H](O)[C@H](O)[C@H]1O)CC1(O)CCC(O)C(C)(C)C1CC2` (some centres not stated), the Potency in test [1] was 9.22 µM (active). The Potency result in test [2] is “inactive”.

As to `CC(CCC1(O)OC2CC3C4CCC5CC(O[C@@H]6O[C@H](CO)[C@@H](O)[C@H](O)[C@H]6O[C@@H]6OC[C@@H](O)[C@H](O)[C@H]6O)C(O)CC5(C)C4CCC3(C)C2C1C)CO[C@@H]1O[C@H](CO)[C@@H](O)[C@H](O)[C@H]1O` (some centres not stated), the activity change, negative = thiol reactive in test [1] was -13.7% [at 11.5 µM]. For the same molecule, the activity, negative = inhibition in test [2] is 4.39% [at 11.6 µM].

As for `COc1c(C(CC(C)C)OC(C)=O)ccc(Oc2c(O)cc(C)cc2/C=C/C(C)=O)c1C(=O)O` (configuration not stated), the Potency in test [1] is 4.62 µM (active). Moreover, the Potency entry in test [2] is “inactive”.

As for `C=C1CCC2C(C)(COC3OC(COC(=O)CC(=O)O)C(O)C(O)C3O)CCCC2(C)C1CCC1=CCOC1=O` (configuration not stated), the Potency entry in test [1] and in test [2] was “inactive” in each case.

In the case of `COC(=O)[C@@]1(C)CC[C@]2(C(=O)O[C@@H]3O[C@H](CO)[C@@H](O)[C@H](O)[C@H]3O)CC[C@]3(C)C(=CCC4[C@@]5(C)CC[C@H](O[C@@H]6O[C@H](C(=O)O)[C@@H](O)[C@H](O)[C@H]6O)C(C)(C)C5CC[C@]43C)[C@@H]2C1` (some centres not stated), the activity change, negative = thiol reactive in test [1] is 77.9% [at 11.5 µM]. Besides, the activity, negative = inhibition in test [2] was -2.3% [at 11.6 µM].

Turning to `CC1CC(=O)C2=C(O1)OC1(C)CCC3C(C)(C)C=CC(=O)C3(C)C1C2` (configuration not stated), the Potency in test [1] is 7.36 µM (active).

Turning to `CC1(C)CC[C@]2(C(=O)O[C@@H]3O[C@H](CO)[C@@H](O)[C@H](O)[C@H]3O)CC[C@]3(C)C(=CCC4[C@@]5(C)C[C@@H](O)[C@H](O)[C@@](C)(CO)C5CC[C@]43C)C2C1` (some centres not stated), the Potency result in test [1] and in test [2] was “inactive” in each case.

With `O=C(/C=C/c1c(C(=O)O)[nH]c2cc(Cl)cc(Cl)c12)Nc1ccccc1`, in test [1], the Potency result was “inactive”.

Turning to `O=C(/C=C/c1ccc(O)cc1)OCC1=C[C@@H](O)[C@@H]2C=CO[C@@H](O[C@@H]3O[C@H](CO)[C@@H](O)[C@H](O)[C@H]3O)[C@H]12`, in test [1], the Potency was 5.82 µM (active). Besides, in test [2], the Potency result was “inactive”.

Turning to `O=C(O)C[C@@H](NC(=O)c1cc(-c2ccc(-c3ccncc3)cc2)cs1)c1ccccc1`, the Potency entry in test [1] was “inactive”.

As to `CO[C@@]12CC3[C@@H]([C@@H](O)[C@@H](OC(C)=O)C4[C@](C)(COC(C)=O)CCC[C@]34C)[C@@H](C)C1=CC(=O)O2` (some centres not stated), the Potency entry in test [1] is “inactive”.

For the molecule `C[C@@H]1C(=O)O[C@H]2CC34[C@H]5C[C@@H](C(C)(C)C)C36[C@@H](OC(=O)[C@@H]6O)O[C@@]4(C(=O)O5)[C@]21O` (some centres not stated), the Potency entry in test [1] and in test [2] was “inactive” each time.

In the case of `CC1(C)CC(=O)N(CCCCN2CCN(c3ncccn3)CC2)C(=O)C1`, the Potency entry in test [1] and in test [2] was “inactive” throughout.

On to `CC1CCC2C(C(=O)O)=CC3CC(C)(C)CC132` (configuration not stated), for which the Potency in test [1] was 23.8 µM (active). Moreover, in test [2], the Potency entry was “inactive”.

Regarding `CC/C=C\C[C@H]1C(=O)C=C[C@@H]1CCCCCCCC(=O)O`, the Potency entry in test [1] is “inactive”.

On to `CC1=CC[C@]2(C(=O)O[C@@H]3O[C@H](CO[C@@H]4O[C@H](CO)[C@@H](O[C@@H]5O[C@@H](C)[C@H](O)[C@@H](O)[C@H]5O)[C@H](O)[C@H]4O)[C@@H](O)[C@H](O)[C@H]3O)CC[C@]3(C)C(CCC4[C@@]5(C)C[C@@H](O)[C@H](O)[C@@](C)(CO)C5CC[C@]43C)C2C1C` (some centres not stated), for which the activity change, negative = thiol reactive in test [1] is 137% [at 11.5 µM]. Also, in test [2], the activity, negative = inhibition was 3.97% [at 11.6 µM].

With `C=C(C)[C@@H](C)[C@H]1O[C@]23C[C@]4(CO2)C(CCC2[C@@]5(C)CC[C@H](O[C@@H]6OC[C@H](O)[C@H](O[C@@H]7O[C@H](CO)[C@@H](O)[C@H](O)[C@H]7O)[C@H]6O[C@@H]6O[C@@H](CO)[C@H](O)[C@H]6O)C(C)(C)C5CC[C@]24C)C3[C@@](C)(O)[C@@H]1OC(C)=O` (some centres not stated), in test [1], the activity change, negative = thiol reactive is 6.68% [at 11.5 µM]. The activity, negative = inhibition in test [2] was 4.88% [at 11.6 µM].

Consider `CC(=O)c1c(O)cc2cccc3c2c1CC(C)(O)O3` (configuration not stated), for which, in test [1], the Potency was 5.32 µM (active). Further, in test [2], the Potency entry is “inactive”.

As to `O=S(=O)(Nc1ccc(C(O)(C(F)(F)F)C(F)(F)F)cc1)c1cccs1`, the Potency entry in test [1] and in test [2] was “inactive” each time.

For the molecule `C=CC(C)(O)CC/C=C(\C)C(=O)OCC1OC(OC2CCC3(C)C(CCC4(C)C3CC=C3C5CC(C)(C)C(O)CC5(C(=O)O)CCC34C)C2(C)C)C(O)C(OC2OC(CO)C(O)C(OC3OC(CO)C(O)C(OC4OC(COC5OC(CO)C(O)C(O)C5O)C(O)C(O)C4O)C3O)C2O)C1O` (configuration not stated), in test [1], the activity change, negative = thiol reactive is 67.6% [at 11.5 µM]. Also, the activity, negative = inhibition in test [2] was 4.87% [at 11.6 µM].

As for `NS(=O)(=O)OC[C@@H]1C[C@@H](n2ccc3c(N[C@H]4CCc5ccccc54)ncnc32)C[C@@H]1O`, the Potency entry in test [1] and in test [2] was “inactive” in each case.

Consider `CCNC(=O)[C@@H]1CCCN1C(=O)[C@H](CCCN=C(N)N)NC(=O)[C@H](CC(C)C)NC(=O)[C@@H](C)NC(=O)[C@H](Cc1ccc(O)cc1)NC(=O)[C@H](CO)NC(=O)[C@H](Cc1c[nH]c2ccccc12)NC(=O)[C@H](Cc1cnc[nH]1)NC(=O)[C@@H]1CCC(=O)N1`, for which the Potency result in test [1] is “inactive”.

Turning to `Cc1ccc2c(c1)C=Cc1cc(C)ccc1C2c1cn(Cc2ccc(C(=O)Nc3nn[nH]n3)o2)c(=O)[nH]c1=S`, the Potency entry in test [1] and in test [2] was “inactive” each time.
